Experimental data: the supplement of paper PMC6805474

What was measured:
[1] = test system: Schistosoma mansoni schistosomula (LE); experiment: XTT viability relative to DMSO control; higher = more viable (less active); settings: 72 h; 10 µM
Protocol: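 XTT/PMS was then added for a further 24 h (72 h total) and A450 was read. % viability = (sample - heat-killed control)/(DMSO control - heat-killed control) x 100, from duplicate wells in two independent experiments.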

[2] = test system: Schistosoma mansoni schistosomula (NMRI); experiment: phenotypic severity score (0-4); higher = more antischistosomal effect, active = 2 or more; settings: 10 µM
[3] = test system: Schistosoma mansoni schistosomula (Liberian); experiment: drug effect (1 - score/DMSO control score) (fraction); higher = more antischistosomal effect, active = 0.5 or more; extreme values may be limits of the assay; settings: 10 µM
Method in brief: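 Schistosomula of the Liberian strain of Schistosoma mansoni were mechanically transformed from cercariae, pre-incubated for at least 12 h, and placed at 50 per well in flat-bottom 96-well plates with Medium 199 containing 5% FCS. Compounds were tested in duplicate at 10 µM at 37 °C and 5% CO2, alongside wells holding 0.1% DMSO. Parasites were scored visually at 10× after 24, 48 and 72 h on a quarter-point scale running from 3 (normal) to 0 (dead). Drug effect came from the mean test-well score relative to the mean DMSO-well score, with negative values set to zero and plates accepted only when the DMSO wells averaged at least 2.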
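Throughout, for phenotypic severity score (0-4): visual microscopic scoring of shape, motility and density changes versus 0.5% DMSO solvent controls, one point per descriptor, degeneracy or death scored 4, mean of duplicate wells.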

Row | Compound | XTT viability [1] | phenotypic severity score ([2]; 24 h) | phenotypic severity score ([2]; 48 h) | phenotypic severity score ([2]; 72 h) | drug effect ([3]; 24 h) | drug effect ([3]; 48 h) | drug effect ([3]; 72 h)
1 | O=C(c1ccc(NCCO)cc1)C1C[C@H]1c1ccc(Cl)cc1 (stereo partly drawn) | 93.3% | 0 (inactive) | 0 (inactive) | 0 (inactive) | 0.135 (inactive) | 0.278 (inactive) | 0.625 (active)
2 | O=C(NC1CCCCC1)N1CCN(Cc2ccc3c(c2)OCO3)CC1 | 88.6% | 0 (inactive) | 0 (inactive) | 0 (inactive) | 0.0455 (inactive) | 0.2 (inactive) | 0.127 (inactive)
3 | CC1(COc2ccc(N3CCC(Oc4ccc(OC(F)(F)F)cc4)CC3)cc2)Cn2cc([N+](=O)[O-])nc2O1 (stereo not drawn) | 110% | 0 (inactive) | 0 (inactive) | 0 (inactive) | 0.158 (inactive) | 0.111 (inactive) | 0.0625 (inactive)
4 | O=C(Cn1ccnc1[N+](=O)[O-])NCc1ccccc1 | 89.2% | 0 (inactive) | 0 (inactive) | 0 (inactive) | 0.15 (inactive) | 0.243 (inactive) | 0.222 (inactive)
5 | Cn1c(=O)c2c(S(C)(=O)=O)snc2n(C)c1=O | -0.448% | 4 (active) | 4 (active) | 4 (active) | 1 (active) | 1 (active) | 1 (active)
6 | CNc1nnc(Sc2cnn(-c3ccccc3)c(=O)c2Cl)s1 | -5.83% | 4 (active) | 4 (active) | 4 (active) | 1 (active) | 1 (active) | 1 (active)
7 | c1csc(-c2cnc3sc(NCC4CCOCC4)nn23)c1 | 95.7% | 0 (inactive) | 0 (inactive) | 0 (inactive) | 0.182 (inactive) | 0.55 (active) | 0.345 (inactive)
8 | COC(=O)c1ccc(F)cc1NS(=O)(=O)c1cccc(-c2cnn(Cc3ccccc3)c2)c1 | 89.1% | 1 (inactive) | 1 (inactive) | 1 (inactive) | 0.409 (inactive) | 0.45 (inactive) | 0.455 (inactive)
9 | FC(F)(F)c1cccc(-c2nc3c(NCc4ccncc4)nccc3[nH]2)c1 | 90.7% | 0 (inactive) | 0 (inactive) | 0 (inactive) | 0.15 (inactive) | 0.0811 (inactive) | 0.152 (inactive)
10 | Cc1cc(C)n2nc(C(=O)Nc3cc(C(F)(F)F)ccc3N3CCOCC3)nc2n1 | 73.3% | 0 (inactive) | 0 (inactive) | 0 (inactive) | 0.05 (inactive) | 0.135 (inactive) | 0.222 (inactive)
11 | COc1cncc(-c2cncc(N3CCN(c4ccncc4)CC3)n2)c1 | 103% | 1 (inactive) | 0 (inactive) | 0 (inactive) | 0.351 (inactive) | 0.389 (inactive) | 0.688 (active)
12 | Cc1nc(-c2ccccn2)nc(N(C)CCc2ccccc2)c1Cl | 20.7% | 1 (inactive) | 4 (active) | 4 (active) | < 0 (inactive) | 0.189 (inactive) | 0.697 (active)
13 | Nc1nccc2ccc(Oc3ccncc3)cc12 | 152% | 0 (inactive) | 0 (inactive) | 0 (inactive) | 0.1 (inactive) | 0.222 (inactive) | 0.375 (inactive)
14 | CCN(CC)S(=O)(=O)c1ccc(Cl)c(C(=O)Nc2ccc3nc(C)sc3c2)c1 | 87.9% | 1 (inactive) | 0 (inactive) | 0 (inactive) | 0.05 (inactive) | 0.027 (inactive) | 0.111 (inactive)
15 | c1ccc(Oc2ccc(-c3cncc(-c4ccc5[nH]ccc5c4)n3)cc2)cc1 | 3.06% | 0 (inactive) | 0 (inactive) | 2 (active) | 0.6 (active) | 1 (active) | 1 (active)
16 | O=C(C1CCN(c2nnnn2-c2ccccc2)CC1)N1CCc2ccccc2C1 | 117% | 0 (inactive) | 0 (inactive) | 0 (inactive) | 0.135 (inactive) | 0.111 (inactive) | 0.25 (inactive)
17 | CC(C)(C)CN1C(=O)C(c2ccccc2)(c2ccccc2)N=C1N | 88.6% | 0 (inactive) | 0 (inactive) | 0 (inactive) | 0.1 (inactive) | 0.135 (inactive) | 0.273 (inactive)
18 | COc1ccc(C2=NN(C3CCCCCC3)C(=O)C2(C)C)cc1OCCCCOc1ccc(-c2nn[nH]n2)cc1 | 3.51% | 1 (inactive) | 0 (inactive) | 0 (inactive) | 0.182 (inactive) | 0.2 (inactive) | 0.127 (inactive)
19 | OCCc1ccc(Nc2nccc(-c3nnc4ccccn34)n2)cc1 | 109% | 0 (inactive) | 1 (inactive) | 4 (active) | 0.2 (inactive) | 0.556 (active) | 0.562 (active)
